PubChem BioAssay (NCI)
About 79,000 compounds went through this panel and 15% of them were active in at least one assay; those are over-represented in the sample as a whole. Calls of active or inactive are those of the source. Cut-off read from the data, not from the text of the source: active = growth inhibition above about 70%; inactive = the rest.

Columns and labels:
[1] = NCI Yeast Anticancer Drug Screen. Data for the rad50 strain (AID 155);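 note: 0% = growth of vehicle-only cultures of the same strain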; settings: S. cerevisiae rad50 strain growth inhibition, active compounds read high
Summary of the method: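 Vehicle-treated cultures provide the reference for the growth inhibition reported for compound-exposed, repair-deficient yeast.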

[2] = NCI Yeast Anticancer Drug Screen. Data for the mec2-1 strain (AID 157); settings: S. cerevisiae mec2-1 strain, active compounds read high
Summary of the method: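 Compounds were applied to mec2-1 yeast cells. Their growth was then compared with that of vehicle-treated cultures to give growth inhibition.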

[3] = NCI Yeast Anticancer Drug Screen. Data for the sgs1 mgt1 strain (AID 161);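 note: 0% = growth of cultures given vehicle only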; settings: S. cerevisiae sgs1 mgt1 strain, active compounds read high
Summary of the method: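 Compounds are added to genetically altered yeast, and growth is compared with cultures given vehicle alone to give percent inhibition.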

[4] = NCI Yeast Anticancer Drug Screen. Data for the cln2 rad14 strain (AID 165);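 note: 0% = growth equal to vehicle treated cultures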; settings: S. cerevisiae cln2 rad14 strain, active compounds read high
Summary of the method: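 Strain: cln2 rad14 yeast, altered in cell cycle control and DNA damage repair. Read-out: growth inhibition vs vehicle.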

[5] = NCI Yeast Anticancer Drug Screen. Data for the bub3 strain (AID 167); settings: S. cerevisiae bub3 mutant strain, active compounds read high
Summary of the method: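 Mutant yeast screening strain plus compound; vehicle-treated cultures serve as the 0% inhibition reference.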

[6] = NCI Yeast Anticancer Drug Screen. Data for the mlh1 rad18 strain (AID 175); settings: S. cerevisiae mlh1 rad18 strain growth inhibition, active compounds read high
Summary of the method: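 A repair-deficient yeast strain is exposed to test compound, and growth is scored relative to vehicle-treated controls.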

[7] = at 5.0 µM (retest, dose inferred, filed as 0.5)
[8] = at 50.0 µM (retest, dose inferred, filed as 5.0)

Measured: growth inhibition

CN(C)C(=S)SSSSC(=S)N(C)C
active: [1]; [7] 96% | [1]; [8] 99% | [1]; at 50.0 µM 96.9% | [2]; [7] 98% | [2]; [8] 99% | [2]; at 50.0 µM 96.7% | [3]; [7] 98% | [3]; [8] 99% | [3]; at 50.0 µM 98.3% | [4]; [8] 99% | [4]; at 50.0 µM 93.3% | [5]; [7] 96% | [5]; [8] 99% | [5]; at 50.0 µM 96.8% | [6]; [7] 97% | [6]; [8] 99% | [6]; at 50.0 µM 97%
inactive: [4]; [7] 65%

O=C(O)CCC/C(=N\Nc1ccccc1)C(=O)O
inactive: [1]; [7] 5% | [2]; [7] 2% | [3]; [7] 6% | [4]; [7] 0% | [5]; [7] 1% | [6]; [7] 7%
active: [1]; [8] 97% | [1]; at 50.0 µM 98.5% | [2]; [8] 99% | [2]; at 50.0 µM 99.2% | [3]; [8] 97% | [3]; at 50.0 µM 98.7% | [4]; [8] 99% | [4]; at 50.0 µM 97.4% | [5]; [8] 98% | [5]; at 50.0 µM 99% | [6]; [8] 98% | [6]; at 50.0 µM 98.3%

O=C(/C=C/c1ccccc1)NOC(=O)/C=C/c1ccccc1
inactive: [1]; [7] 42% | [2]; [7] 34% | [3]; [7] 66% | [4]; [7] 25% | [5]; [7] 34% | [6]; [7] 42%
active: [1]; [8] 93% | [1]; at 50.0 µM 97.5% | [2]; [8] 95% | [2]; at 50.0 µM 99.2% | [3]; [8] 94% | [3]; at 50.0 µM 98.9% | [4]; [8] 91% | [4]; at 50.0 µM 98.5% | [5]; [8] 92% | [5]; at 50.0 µM 99% | [6]; [8] 93% | [6]; at 50.0 µM 98.5%

C[N+]1(C)CCN(CCCN2c3ccccc3Sc3ccccc32)CC1
inactive: [1]; [7] 0% | [1]; [8] 54% | [1]; at 50.0 µM 42.1% | [2]; [7] 8% | [2]; [8] 22% | [2]; at 50.0 µM 14.3% | [3]; [7] -222% | [3]; [8] 66% | [3]; at 50.0 µM 66.9% | [4]; [7] 4% | [4]; [8] 15% | [4]; at 50.0 µM 25.7% | [5]; [7] 5% | [5]; [8] 26% | [5]; at 50.0 µM 10.9% | [6]; [7] -5% | [6]; at 50.0 µM 56.9%
active: [6]; [8] 76%

OB1c2ccccc2CCc2ccccc21
inactive: [1]; [7] -4% | [2]; [7] -7% | [3]; [7] -4% | [4]; [7] -13% | [5]; [7] -25% | [6]; [7] -2%
active: [1]; [8] 99% | [1]; at 50.0 µM 99.3% | [2]; [8] 99% | [2]; at 50.0 µM 99.5% | [3]; [8] 99% | [3]; at 50.0 µM 99.5% | [4]; [8] 98% | [4]; at 50.0 µM 96.6% | [5]; [8] 99% | [5]; at 50.0 µM 99.2% | [6]; [8] 99% | [6]; at 50.0 µM 99%

CCN(CC)CCOc1c(Cl)c(Cl)c(Cl)c(Cl)c1Cl
inactive: [1]; [7] 23% | [1]; [8] 62% | [2]; [7] 15% | [2]; at 50.0 µM 57.5% | [3]; [7] 20% | [4]; [7] -1% | [4]; at 50.0 µM 48.5% | [5]; [7] 1% | [5]; [8] 56% | [5]; at 50.0 µM 64.2% | [6]; [7] 7%
active: [1]; at 50.0 µM 71.7% | [2]; [8] 77% | [3]; [8] 88% | [3]; at 50.0 µM 86.8% | [4]; [8] 80% | [6]; [8] 80% | [6]; at 50.0 µM 71.8%

COC(=O)N1C2C=CC(=O)C(C=C2)N1C(=O)OC (stereo not given)
active: [6]; [8] 79% | [6]; at 50.0 µM 85%
inactive: [1]; [7] -3% | [1]; [8] 30% | [1]; at 50.0 µM 33.9% | [2]; [7] 2% | [2]; [8] 38% | [2]; at 50.0 µM 53.2% | [3]; [7] 0% | [3]; [8] 58% | [3]; at 50.0 µM 47% | [4]; [7] 1% | [4]; [8] 23% | [4]; at 50.0 µM 36.4% | [5]; [7] -1% | [5]; [8] 34% | [5]; at 50.0 µM 60.6% | [6]; [7] 18%

NNC(=S)Nc1ccccc1
active: [2]; at 50.0 µM 79.9%
inactive: [1]; [7] 3% | [1]; [8] 5% | [1]; at 50.0 µM -7.25% | [2]; [7] -3% | [2]; [8] 1% | [3]; [7] -1% | [3]; [8] 1% | [3]; at 50.0 µM -14.6% | [4]; [7] 5% | [4]; [8] -4% | [4]; at 50.0 µM -28.9% | [5]; [7] 1% | [5]; [8] -1% | [5]; at 50.0 µM 2.2% | [6]; [7] -1% | [6]; [8] 10% | [6]; at 50.0 µM 8.05%

CN(C)CCC(=O)N1C/C(=C\c2ccc(Cl)c(Cl)c2)C(=O)/C(=C/c2ccc(Cl)c(Cl)c2)C1
active: [1]; [7] 98% | [1]; [8] 97% | [1]; at 50.0 µM 91.7% | [2]; [7] 99% | [2]; [8] 98% | [2]; at 50.0 µM 89.8% | [3]; [7] 99% | [3]; [8] 97% | [3]; at 50.0 µM 88.2% | [4]; [7] 98% | [4]; [8] 98% | [4]; at 50.0 µM 90% | [5]; [7] 99% | [5]; [8] 98% | [5]; at 50.0 µM 91.3% | [6]; [7] 99% | [6]; [8] 97% | [6]; at 50.0 µM 88.9%

CC1=C(C)CC2C(=O)C(C(O)CC(C)C)=CC(=O)C2C1 (stereo not given)
inactive: [1]; [7] -4% | [2]; [7] -5% | [3]; [7] -5% | [4]; [7] -13% | [5]; [7] -10% | [6]; [7] -9%
active: [1]; [8] 91% | [1]; at 50.0 µM 97.8% | [2]; [8] 91% | [2]; at 50.0 µM 98.5% | [3]; [8] 98% | [3]; at 50.0 µM 98.8% | [4]; [8] 86% | [4]; at 50.0 µM 95.5% | [5]; [8] 97% | [5]; at 50.0 µM 98.2% | [6]; [8] 97% | [6]; at 50.0 µM 98.9%
